# Measured values as given in PubChem BioAssay AID1569 (National Center for Advancing Translational Sciences (NCATS), 2009).
# Results filed as inconclusive are left out. Unmarked numbers belong to inactive results. Calls of active or inactive are those of the source. The call rests on the fitted dose curve; in most records, active means well fitted inhibition curve with a large enough effect; inconclusive means small, poorly fitted or top-dose-only effect, or effect the other way, or another doubt; inactive means no such curve, though single readings can be large or run the other way.
# Test: Confirmation Concentration-Response Assay for lipid storage modulators; further: nearly all actives have a fitted effect of over 80% in size;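 on activity change, negative = inhibition: -100% = full block of lipid deposition by 20 µM Triacsin C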
# Settings: Drosophila S3 cells, lipid droplet BODIPY/CellTracker ratio, 18-24 h; series mostly up to 46.1 µM; activity change, negative = inhibition: at the top concentration
# Summary of the method: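 Cells at 5,000/well received compound as a titration plus oleic acid (added as 400 uM solution) and were incubated 18–24 h at 24 °C. BODIPY 493/503 lipid signal and CellTracker Red cell count were read by 488-nm laser-scanning cytometry. Activity was normalised to 20 uM Triacsin C.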
# Potency means the concentration at half of the fitted maximal effect.
Structure (SMILES),Potency,"activity change, negative = inhibition"
COC(=O)c1c(-c2c(Cl)cccc2Cl)noc1NC(=O)NN1CCOCC1,2.5 µM (active),–
c1ccc(CNc2ncnc3ccccc23)cc1,12.5 µM (active),–
Cc1ccc(NCc2ccc(O)c3ncccc23)cc1,–,11%
Cn1nc(CC(=O)Nc2ccc(N3CCN(C(=O)OC(C)(C)C)CC3)cc2)c2ccccc2c1=O,1.77 µM (active),–
COc1ccc(/C=C\C(=O)NCc2ccc3[nH]c(C)cc3c2)cc1OC,4.45 µM (active),–
CCOc1ccc(CCNC(=O)COC(=O)CCc2cc(OC)c(OC)c(OC)c2)cc1OCC,–,-28%
COc1ccc2c(c1)c1nnc(SCC(=O)N3C(C)CCCC3C)nc1n2C (stereo unspecified),3.53 µM (active),–
COc1cccc(C(=O)O[C@@H]2[C@H](Cc3ccccc3)NS(=O)(=O)[C@H]3C[C@@H]4C=C[C@]23O4)c1,11.2 µM (active),–
O=C(Nc1ccc(Cl)c(Cl)c1)Nc1ccc(Br)cc1F,8.88 µM (active),–
Cc1ccccc1-n1ncc(C(C)NC(=O)c2ccco2)c1C (stereo unspecified),0.396 µM (active),–
Cn1cc(CNCc2ccc(OC(F)(F)F)cc2)c(-c2ccc3c(c2)OCCO3)n1,6.28 µM (active),–
CCN(CC)S(=O)(=O)c1cc(NC(=O)CNc2cccc(S(=O)(=O)N3CCOCC3)c2)ccc1C,2.81 µM (active),–
COc1ccccc1NC(=O)NC1(C(=O)N2CCC(C)CC2)CCCCC1,–,-17.9%
CCCCc1c(O)nc(SCC(=O)NCCc2ccc(OC)c(OC)c2)[nH]c1=O,–,22%
CN1CCN(C(=O)C2(NC(=O)NCc3ccccc3)CCCCC2)CC1,–,6.99%
COCc1ccc(C(=O)NC(C)c2cnn(-c3ccccc3C)c2C)o1 (stereo unspecified),12.5 µM (active),–
COc1ccccc1Nc1nnc(SCC(=O)Nc2nc(-c3ccc(F)cc3)cs2)s1,0.705 µM (active),–
CCOc1ccc(CCNC(=O)COC(=O)c2cccc(S(=O)(=O)N3CCCCC3)c2)cc1OCC,–,-7.33%

Structure (SMILES),Potency,"activity change, negative = inhibition"
N#Cc1ccsc1NC(=O)CN1CCN(S(=O)(=O)c2ccccc2C(F)(F)F)CC1,1.25 µM (active),–
O=C(CSc1nnc2c(n1)[nH]c1ccccc12)Nc1cccc(S(=O)(=O)N2CCOCC2)c1,15.8 µM (active),–
CC1=C(C(=O)NC2CCCc3c2cnn3-c2cccc(C)c2C)OCCO1 (stereo unspecified),0.0137 µM (active),–
Nc1cccc(-c2nc3cc(S(=O)(=O)c4ccc5oc(-c6cccc(N)c6)nc5c4)ccc3o2)c1,6.28 µM (active),–
O=C1C(Nc2ccccc2)=C/C(=N/S(=O)(=O)c2cccs2)c2ccccc21,7.91 µM (active),–
Cc1ccccc1C(=O)N1CCC(C(=O)Nc2ccc(S(=O)(=O)N3CCCCC3)cc2)CC1,–,-14.9%
Cc1ccc(-c2noc(C3CCCN(C(=O)c4ccccc4Br)C3)n2)cc1 (stereo unspecified),–,-18.5% [at 30.7 µM]
OC1(c2cccc(C(F)(F)F)c2)CCN(c2ncnc3c2[nH]c2ccc(F)cc23)CC1,7.91 µM (active),–
CCCOc1ccc(Cc2c(Cl)nc(SC)nc2NC)cc1,14.1 µM (active),–
Cc1ccc(S(=O)(=O)N(C)C)cc1NC(=O)COC(=O)c1sc2cc(Cl)ccc2c1Cl,14.1 µM (active),–
CCCc1ccc(-c2csc(NC(=O)Cc3cccs3)n2)cc1,1.58 µM (active),–
CCOc1ccc(CCNC(=O)COC(=O)c2cccs2)cc1OCC,3.15 µM (active),–
CC(=O)c1cc(-c2ccccc2)n(CC(=O)N2CCC(C)CC2)c1C,1.58 µM (active),–
COc1ccc(CC(=O)NCCc2ccc(OC)c(OC)c2)cc1,–,12.7%
CCOc1ccc(CCNC(=O)COC(=O)c2ccc3c(c2)OCCO3)cc1OCC,1.41 µM (active),–
CCOc1ccc(CCNC(=O)CN2CCN(Cc3ccccc3C)C2=O)cc1OCC,–,-49.3%
CCC1CCCCN1C(=O)c1cc(COc2ccc3ncccc3c2)on1 (stereo unspecified),4.34 µM (active),–
COc1cccc2cc(-c3nnc(SCC(=O)Nc4nc(C)cs4)n3C)oc12,1.99 µM (active),–
